Only some compounds are listed: those with a hit (about 6.5% of all), similar ones and a draw of the others.
Vaccinia Venus: qHTS for Stage-Specific Inhibitors of Vaccinia Orthopoxvirus: Venus Reporter Primary qHTS. Vaccinia virus Venus reporter expression, fluorescence. Potency, µM (series often up to 36.5 µM), for the others: top-dose activity change, negative = inhibition, usual class: inhibitors. 0.46% of 330,000 active; calls by dose curve; tested in A549 cells; also: potency is read from the fitted curve at half-maximal effect; nearly all actives have a fitted effect of over 30% in size
MARV entry inh: qHTS for inhibitors of binding or entry into cells for Marburg Virus. Marburg virus pseudotyped entry inhibition, cell reporter. Potency, µM (doses to about 37.8 µM), for inactives: top-dose activity change, negative = inhibition, usual class: inhibitors. 1.8% of 300,000 active; calls by dose curve; tested in HEK293 cells; also: potency is read from the fitted curve at half-maximal effect
FMDV inh: High Throughput Screening for Foot and Mouth Disease Virus Antivirals | FMDV antiviral cell-based qHTS | AID 1159524, 2015 | 1.2% of 410,000 active | Potency, µM (top dose mostly 57.9 µM), inactives show at the top dose activity change, negative = inhibition, hits mostly inhibitors; calls by dose curve; tested in HEK293T cells; also: read-out not given here; potency is read from the fitted curve at half-maximal effect; nearly all actives have a fitted effect of over 45% in size
LASV entry inh: qHTS for Inhibitors of binding or entry into cells for Lassa Virus | Lassa virus pseudotype entry inhibition, cell reporter | 1.2% of 300,000 active | Potency, µM (highest dose often 37.9 µM), for inactives: top-dose activity change, negative = inhibition, usual class: inhibitors | AID 540256, 2011; calls by dose curve; tested in HEK293 cells; also: potency is read from the fitted curve at half-maximal effect; nearly all actives have a fitted effect of over 50% in size
VACV mCherry inh: qHTS for Stage-Specific Inhibitors of Vaccinia Orthopoxvirus: mCherry Reporter Primary qHTS. Vaccinia virus mCherry reporter infection, fluorescence. Potency, µM (series often up to 36.5 µM), for inactives: at the top dose activity change, negative = inhibition, actives largely listed as inhibitors. 0.63% of 310,000 active. AID 720579, 2013; calls by dose curve; tested in A549 cells; also: potency is read from the fitted curve at half-maximal effect; nearly all actives have a fitted effect of over 35% in size
HCMV inh: qHTS Assay for inhibitors of the human cytomegalovirus (HCMV). HFF cells, HCMV-luciferase reporter, 72 h; stronger effect = lower value. activity change, negative = inhibition, % at 57.5 µM. 4.5% of 410,000 active; in the data active = activity change below about -60%; inconclusive = no clear call, values can overlap the other calls; inactive = above about -39%
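Luciferase read-out from HCMV-luciferase-infected HFFs (MOI 1 PFU/cell) 72 h post infection at 37C; compounds added after 16 h cell attachment; activity normalized between buffer-only basal and Salinomycin (10uM) inhibitor controls.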
* = called active by the depositor; i = inactive; u = inconclusive; x = not tested or not shown; ! = not confirmed by another sample; [ ] = another dose, or the depositor's remark. % is scaled to controls: 0 for no effect and ±100 for the full control effect.

SMILES	Vaccinia Venus	MARV entry inh	FMDV inh	LASV entry inh	VACV mCherry inh	HCMV inh
O=C(OCc1cc(=O)n2nc(-c3cccs3)sc2n1)c1ccc(F)cc1	-4%	x	-2%	0%[46.1 µM]	-2%	9
O=C(CNC(=O)c1ccc(S(=O)(=O)N2CCCC2)cc1)N/N=C/c1ccccc1Cl	-15%	20%	u	-5%	-16%	-63*
CN(C)S(=O)(=O)c1cc(NC(=O)CN2CCN(c3ccccc3O)CC2)ccc1Cl	-6%	-1%	0%	0.56µM*	-25%	-2
Cc1ccc(S(=O)(=O)N2CCOCC2)cc1C(=O)Nc1nc(-c2ccccn2)cs1	u	u	u	-29%	u	-87*
Brc1ccc(CSc2nccn2-c2ccccc2)cc1	u	u	0%	-23%	x	-73*
COc1ccc(S(=O)(=O)Nc2ccc(O)c3ccccc23)cc1	-1%	0%	-17%	u	-12%	-104*
Cc1cc[n+](C(C)C(=O)c2ccc(-c3ccccc3)cc2)cc1 (stereo unspecified)	-17%	u	u	10µM*	-30%	-102*
COc1ccc(OC)c(-n2c(=O)c3ccccc3c3ccccc3c2=O)c1	-19%	-5%	25µM*	-4%	-10%	9
COc1cccc(/C=C2\Oc3ccc(O)cc3C2=O)c1O	63%	u	11µM*	u	-5%	-29
O=C(NCC1COc2ccccc2O1)c1cccc(S(=O)(=O)N2CCCCC2)c1 (stereo unspecified)	x	x	12%	x	x	-22
Cc1ccc(N(CC(=O)Nc2cccc(Cl)c2C)S(=O)(=O)c2c(C)noc2C)cc1	0%	-12%[46.1 µM]	u	-1%[46.1 µM]	-15%	-13
Cc1cc2nccc(-c3ccncc3)n2n1	-16%	5%[46.1 µM]	-7%	34%[46.1 µM]	-24%	-64*
CCOc1cc(NS(=O)(=O)c2ccc(NC(C)=O)cc2)c(OCC)cc1NC(=O)c1cccs1	-27%	2%	0%	-12%	u	-79*
CC(=O)Nc1ccccc1OCC(=O)N(Cc1ccccc1)C(C)C	-25%	u	u	3%	-6%	-77*
COc1cc(-c2noc(-c3ccc(NCC4CCCO4)c([N+](=O)[O-])c3)n2)cc(OC)c1OC (stereo unspecified)	-9%	-1%[46.1 µM]	11µM*	4%[46.1 µM]	-11%	-3
CCc1ccc(-n2c(SCc3ccccc3Cl)nc3[nH]ncc3c2=O)cc1	-20%	x	u	-18%[46.1 µM]	-17%	-105*
CSc1ncc(C(=O)Nc2ccccc2C(F)(F)F)c(-c2ccccc2)n1	-5%	x	-14%	6%[46.1 µM]	-12%	-10
CC(C)(C)c1nc2scc(-c3ccc(Br)cc3)c2c(=O)o1	-2%	15%[46.1 µM]	-10%	0%	i	-24
CCc1cc(-c2cnnn2CCc2c[nH]c3ccccc23)ccc1-c1cn(CC(C)C)nn1	-28%	x	-23%	7.9µM*	-15%	-19
CCOC(=O)CC1N=NN=N1	x	19%[46.1 µM]	x	x	x	x
CN(CC(=O)Nc1ccc(Cl)c(C(F)(F)F)c1)C(=O)c1ccc(OCC2CCCO2)cc1 (stereo unspecified)	u	u	u	u	u	-73*
CCOc1ccccc1Oc1cn[nH]c1-c1ccc(O)cc1O	-19%	u	u	u	u	-78*
COc1cc(CN2CCC3(CC2)CC3C(=O)Nc2ccc3sc(C)nc3c2)ccc1F (stereo unspecified)	-1%	x	-10%	x	-1%	x
Cc1ccc(CNC(=O)c2ccc(Nc3nc4ccccc4n4nnnc34)cc2)cc1	u	u	25%	u	u	4
CCn1c(CN2CCCCC2)nc2cc(NC(=O)c3ccc([N+](=O)[O-])cc3)ccc21	u	u	u	-2%[46.1 µM]	-29%	-28
SMILES	Vaccinia Venus	MARV entry inh	FMDV inh	LASV entry inh	VACV mCherry inh	HCMV inh
CC1(C)CC(=O)c2c(O)cc(OCc3ccc(Br)cc3)cc2O1	x	u	14%	10%	x	-109*
COc1ccc(OC)c(CCNc2ncnc3onc(C)c23)c1	u	x	u	3%[46.1 µM]	-13%	-39
C/C(=N\NC(=O)COc1ccc(C)cc1Br)c1cc([N+](=O)[O-])cs1	u	u	-10%	u	u	-81*
C[C@]12CCC3C(CCC4=CC(O)CC[C@@]43/C=N/O)C1(O)CCC2C1=CC(=O)OC1 (stereo partly specified)	0.32µM*	u	-17%	u	u	-96*
CC(C)ON([C@@H](C(=O)NO)C(C)C)S(=O)(=O)c1ccc(-c2ccccc2)cc1	x	5.2µM*	x	3.7µM*	x	x
COC(=O)c1sc2cc([N+](=O)[O-])cc(SCC(C)C)c2c1N	-18%	17%	-28%	-19%	-19%	-64*
Cc1cc(NCCCCCCCNc2cc(C)nc3cc([N+](=O)[O-])ccc23)c2ccc([N+](=O)[O-])cc2n1	10µM*	u	0%	u	u	-24
CCN(CC)S(=O)(=O)c1ccc(-c2ccc(S(=O)(=O)N(CC)CC)cc2)cc1	x	u	u	u	x	-64*
COc1ccc(S(=O)(=O)NCCc2nnc3ccc(SCC(=O)Nc4ccc(C(F)(F)F)cc4)nn23)cc1	-4%	x	-13%	12%[46.1 µM]	0%	-15
Cc1c(C)c2cc(Cl)c(O)c(CN3CCC[C@@H](C)C3)c2oc1=O	x	0%	x	x	x	x
CCOc1ccccc1NC(=O)C(CC(C)C)NS(=O)(=O)c1ccc2c(c1)CCN2C(C)=O (stereo unspecified)	-4%	u	16%	-23%[46.1 µM]	1%	-16
O=NNc1nc2ccccc2n1Cc1ccccc1	x	x	-12%	x	x	-80*
O=[S+]1([O-])C[C@H](N2CC[C@@H](O)C2)[C@H](COCc2ccccc2)N1	x	x	x	-4%[46.1 µM]	x	x
COC(=O)Nc1nc2ccc(Oc3ccc(NC(=O)Nc4cccc(Br)c4)cc3)cc2[nH]1	x	x	x	18µM*	x	x
Cc1cc(C)c(C2=NOC3C4CCC(C4)C23)c(C)c1 (stereo unspecified)	-9%	3%	-21%	-7%	-26%	-63*
O=C(N/N=C/C=C\c1ccccc1)c1cnccn1	-2%	21%[46.1 µM]	6%	6%[46.1 µM]	-20%	57
Cc1nc(N2CCOCC2)c2c(C(=O)NCc3ccc(Cl)cc3)c(C)oc2n1	-10%	x	-16%	18%[46.1 µM]	i	-14
CC(=O)c1cccc(NC(=O)Cc2cccs2)c1	x	14%	25%	4%	x	22

Screens deposited in PubChem by National Center for Advancing Translational Sciences (NCATS).
